Results as given in the supplement of paper PMC12645437, “Orthogonal IMiD-Degron Pairs Induce Selective Protein Degradation in Cells” (ACS Chemical Biology, 2025).
In all, about 8,300 sequences were measured (“log2 fold change of degron read counts, EGFP-low vs EGFP+ sorted cells (limma voom), compound-induced degradation”: median about -1.1, highest 2% from about 3.2 on). The entries come from a sample that favours the highest values as a whole.

T1: CRBN, Q96SW2
T1 chain: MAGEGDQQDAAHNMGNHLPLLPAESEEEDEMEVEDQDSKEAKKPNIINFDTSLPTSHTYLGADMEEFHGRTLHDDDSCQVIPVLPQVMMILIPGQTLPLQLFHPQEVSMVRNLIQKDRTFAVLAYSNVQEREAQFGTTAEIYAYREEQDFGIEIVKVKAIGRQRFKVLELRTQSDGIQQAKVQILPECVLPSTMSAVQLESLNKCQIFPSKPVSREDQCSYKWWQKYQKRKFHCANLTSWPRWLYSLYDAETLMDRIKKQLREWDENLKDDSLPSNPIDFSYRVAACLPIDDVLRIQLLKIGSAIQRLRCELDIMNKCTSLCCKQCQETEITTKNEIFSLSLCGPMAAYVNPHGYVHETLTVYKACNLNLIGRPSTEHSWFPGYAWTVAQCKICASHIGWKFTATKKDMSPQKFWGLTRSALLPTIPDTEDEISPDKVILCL


Target: T1, CRBN, Q96SW2
Assay: log2 fold change of degron read counts, EGFP-low vs EGFP+ sorted cells (limma voom), compound-induced degradation; higher = more compound-induced degradation of the degron-EGFP fusion; degrons are variants of IKZF1/3 zinc finger 2; compound dose not given here
Details: Jurkat, 18 h
[1] = compound: compound 19 (5-tert-butyl-thalidomide)
[2] = compound: compound 22 (5-morpholino-thalidomide)
[3] = compound: compound 33 (diphenyl IMiD analogue)
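Also: pooled lentiviral library of zinc finger degron-EGFP fusions in mCherry-positive Jurkat cells, FACS-sorted after compound exposure, with degron abundance counted by next-generation sequencing.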

Sequence	log2 fold change of degron read counts [1]	log2 fold change of degron read counts [2]	log2 fold change of degron read counts [3]	log2 fold change of degron read counts (compound: thalidomide)
FVCNVCGARFTQKGNLLRHIKL [46F_47V_49N_50V_52G_53A_54R_55F_67L_, Q9UKT9]	-0.689	0.0526	-0.518	0.565
FDCEICGHAFTQKGNLLRHIKL [46F_47D_49E_50I_52G_53H_54A_55F_67L_, Q9UKT9]	-2.17	-2.36	-2.99	-2.62
FQCEICGHAFTQKGNLLRHIKL [46F_47Q_49E_50I_52G_53H_54A_55F_67L_, Q9UKT9]	-3.35	-3.01	-2.87	-1.5
FGCNQCGRAFTQKGNLLRHIKL [46F_47G_49N_50Q_52G_53R_54A_55F_67L_, Q9UKT9]	-2.18	-2.21	-2.02	-1.91
FSCEICGRSFTQKGNLLRHIKL [46F_47S_49E_50I_52G_53R_54S_55F_67L_, Q9UKT9]	-1.46	-2.51	-1.36	-1.71
FTCPICGHQFTQKGNLLRHIKL [46F_47T_49P_50I_52G_53H_54Q_55F_67L_, Q9UKT9]	0.276	0.993	2.35	2.28
FLCDQCGASFTQKGNLLRHIKL [46F_47L_49D_50Q_52G_53A_54S_55F_67L_, Q9UKT9]	-2	-2.92	-1.43	-3.07
FMCEICGRCFTQKGNLLRHIKL [46F_47M_49E_50I_52G_53R_54C_55F_67L_, Q9UKT9]	-2.91	-2.9	-1.29	-1.79
FTCDQCGAFFTQKGNLLRHIKL [46F_47T_49D_50Q_52G_53A_54F_55F_67L_, Q9UKT9]	-2.38	-2.78	-2.11	-2.23
FYCNICGAEFTQKGNLLRHIKL [46F_47Y_49N_50I_52G_53A_54E_55F_67L_, Q9UKT9]	1.9	1.64	0.908	-1.03
FQCNICGAEFTQKGNLLRHIKL [46F_47Q_49N_50I_52G_53A_54E_55F_67L_, Q9UKT9]	-1.13	0.376	1.25	3.24
FNCNICGAEFTQKGNLLRHIKL [46F_47N_49N_50I_52G_53A_54E_55F_67L_, Q9UKT9]	-0.383	-1.22	-0.688	-0.836
FVCPICGAEFTQKGNLLRHIKL [46F_47V_49P_50I_52G_53A_54E_55F_67L_, Q9UKT9]	0.162	2.31	1.62	2.6
FSCPICGAEFTQKGNLLRHIKL [46F_47S_49P_50I_52G_53A_54E_55F_67L_, Q9UKT9]	1.92	1.11	1.41	1.11
FQCPICGAEFTQKGNLLRHIKL [46F_47Q_49P_50I_52G_53A_54E_55F_67L_, Q9UKT9]	1.17	1.71	2.51	3.61
FTCPQCGAWFTQKGNLLRHIKL [46F_47T_49P_50Q_52G_53A_54W_55F_67L_, Q9UKT9]	-1.97	-1.41	0.47	-0.222
FHCPICGHTFTQKGNLLRHIKL [46F_47H_49P_50I_52G_53H_54T_55F_67L_, Q9UKT9]	-2.42	-2.36	-1.31	-1.65
FQCNQCGHKFTQKGNLLRHIKL [46F_47Q_49N_50Q_52G_53H_54K_55F_67L_, Q9UKT9]	-3.13	-3.72	-2.89	-2.56
FICEICGRSFTQKGNLLRHIKL [46F_47I_49E_50I_52G_53R_54S_55F_67L_, Q9UKT9]	-2.87	-2.13	-1.31	-0.772
FYCEICGRYFTQKGNLLRHIKL [46F_47Y_49E_50I_52G_53R_54Y_55F_67L_, Q9UKT9]	1.09	0.388	-0.525	-1.2
FQCNICGACFTQKGNLLRHIKL [46F_47Q_49N_50I_52G_53A_54C_55F_67L_, Q9UKT9]	-0.735	1.82	1.65	3.38
FKCNICGACFTQKGNLLRHIKL [46F_47K_49N_50I_52G_53A_54C_55F_67L_, Q9UKT9]	-1.31	-2.26	-2.53	-1.43
FRCNICGACFTQKGNLLRHIKL [46F_47R_49N_50I_52G_53A_54C_55F_67L_, Q9UKT9]	-1.25	-0.613	0.532	0.406
FWCNICGACFTQKGNLLRHIKL [46F_47W_49N_50I_52G_53A_54C_55F_67L_, Q9UKT9]	2.95	3.36	1.98	0.445
FSCNICGACFTQKGNLLRHIKL [46F_47S_49N_50I_52G_53A_54C_55F_67L_, Q9UKT9]	0.632	1.69	2.11	1.06
FYCNICGACFTQKGNLLRHIKL [46F_47Y_49N_50I_52G_53A_54C_55F_67L_, Q9UKT9]	2.86	3.15	1.94	0.278
FVCDQCGAFFTQKGNLLRHIKL [46F_47V_49D_50Q_52G_53A_54F_55F_67L_, Q9UKT9]	-2.6	-2.32	-2.12	-2.19
FFCSVCGHPFTQKGNLLRHIKL [46F_47F_49S_50V_52G_53H_54P_55F_67L_, Q9UKT9]	-0.493	-1.26	-1.56	-1.25
